Residue numbers refer to the chain shown, from its start.
Tests used:
Assay in all cases: yeast three-hybrid, YBZ-1, SC-Leu-His + 0.5 mM 3-AT, 4 days
Settings in all cases: tags: N-Gal4 AD-HA kept; label: inside an RPR1-promoter hybrid RNA with tandem MS2 sites; ssRNA
PUM1 PUF domain R1-RHV = PUM1 PUF domain R1-RHV (Homo sapiens, UniProt Q14671 828-1176, S863R;R864H;Q867V)
Procedure, shortened: (§1)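 Pumilio-1 PUF domain libraries, randomized at the three base-contacting residues of each repeat, were co-expressed with matching RNA elements from a centromeric plasmid in strain YBZ-1, which carries a LexA–MS2 coat fusion and a HIS3 reporter. Transformants grew for four days on SC-Leu (input) or on SC-Leu-His + 0.5 mM 3-AT (selection), and the repeat regions were PCR-amplified and Illumina-sequenced. The interaction score is the log change in variant frequency from input to selection. That logarithm is base 2, with a pseudocount of 1 where a variant was absent.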

PUM1 PUF domain R7-GVN = PUM1 PUF domain R7-GVN (Homo sapiens, UniProt Q14671 828-1176, S1079G;N1080V;E1083N)
Procedure, shortened: as §1

PUM1 PUF domain R6-HYS = molecular target: T1, PUM1 PUF domain R6-HYS (Homo sapiens, UniProt Q14671 828-1176, N1043H;Q1047S)
T1 sequence: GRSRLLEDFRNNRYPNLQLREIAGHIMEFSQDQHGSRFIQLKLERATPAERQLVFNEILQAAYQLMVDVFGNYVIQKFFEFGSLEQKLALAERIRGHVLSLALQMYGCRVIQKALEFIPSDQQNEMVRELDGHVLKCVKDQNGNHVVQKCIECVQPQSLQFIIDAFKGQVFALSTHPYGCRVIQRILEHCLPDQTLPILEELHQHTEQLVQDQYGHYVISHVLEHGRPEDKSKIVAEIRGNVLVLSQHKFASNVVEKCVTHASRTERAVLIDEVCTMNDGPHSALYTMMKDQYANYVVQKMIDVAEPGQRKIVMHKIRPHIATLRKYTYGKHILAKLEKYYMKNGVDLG
Procedure, shortened: as §1

PUM1 PUF domain R5-KNC = PUM1 PUF domain R5-KNC (Homo sapiens, UniProt Q14671 828-1176, C1007K;R1008N;Q1011C)
Procedure, shortened: as §1

PUM1 PUF domain R5-RCR = PUM1 PUF domain R5-RCR (Homo sapiens, UniProt Q14671 828-1176, C1007R;R1008C;Q1011R)
Procedure, shortened: as §1

PUM1 PUF domain R7-KFF = PUM1 PUF domain R7-KFF (Homo sapiens, UniProt Q14671 828-1176, S1079K;N1080F;E1083F)
Procedure, shortened: as §1

PUM1 PUF domain R6-RWT = molecular target: T2, PUM1 PUF domain R6-RWT (Homo sapiens, UniProt Q14671 828-1176, N1043R;Y1044W;Q1047T)
T2 sequence: T1 sequence with H216R, Y217W, S220T
Procedure, shortened: as §1

Question: For “GGCUAGAACUAGUGGAUCCCCCGGCGCCCGGCGGCUCGAGCCCGGGUAAGUGUAAAUUGUCUGCAUGCCGCCGGGCGCCAUGCCUGCAGGUCGACUCUAGAAAACAUG”, which binding signal (PUM1 PUF domain R1-RHV) is on record?
Answer: Its binding signal is 2.89 log2 enrichment (interaction score).

Question: “GGCUAGAACUAGUGGAUCCCCCGGCGCCCGGCGGCUCGAGCCCGGGUAAGUGUAAAUCGUCUGCAUGCCGCCGGGCGCCAUGCCUGCAGGUCGACUCUAGAAAACAUG” was tested. Which binding signal (PUM1 PUF domain R1-RHV) did it give?
Answer: Its binding signal is 1.47 log2 enrichment (interaction score).

Question: “GGCUAGAACUAGUGGAUCCCCCGGCGCCCGGCGGCUCGAGCCCGGGUAAGUUUAAAUAGUCUGCAUGCCGCCGGGCGCCAUGCCUGCAGGUCGACUCUAGAAAACAUG” was tested. Which binding signal (PUM1 PUF domain R7-GVN) did it give?
Answer: Its binding signal is 3.93 log2 enrichment (interaction score).

Question: “GGCUAGAACUAGUGGAUCCCCCGGCGCCCGGCGGCUCGAGCCCGGGUAAGUGUAAAUAGUCUGCAUGCCGCCGGGCGCCAUGCCUGCAGGUCGACUCUAGAAAACAUG” was tested. Which binding signal (PUM1 PUF domain R6-HYS) did it give?
Answer: The binding signal was 3.52 log2 enrichment (interaction score).

Question: Which results are given for “GGCUAGAACUAGUGGAUCCCCCGGCGCCCGGCGGCUCGAGCCCGGGUAAGUGUUAAUAGUCUGCAUGCCGCCGGGCGCCAUGCCUGCAGGUCGACUCUAGAAAACAUG”?
Answer: binding signal (PUM1 PUF domain R5-KNC): 4.22 log2 enrichment (interaction score); binding signal (PUM1 PUF domain R5-RCR): 2.8 log2 enrichment (interaction score)

Question: For “GGCUAGAACUAGUGGAUCCCCCGGCGCCCGGCGGCUCGAGCCCGGGUAAGUGUCAAUAGUCUGCAUGCCGCCGGGCGCCAUGCCUGCAGGUCGACUCUAGAAAACAUG”, which binding signal (PUM1 PUF domain R5-RCR) is on record?
Answer: Its binding signal is 3.99 log2 enrichment (interaction score).

Question: “GGCUAGAACUAGUGGAUCCCCCGGCGCCCGGCGGCUCGAGCCCGGGUAAGUCUAAAUAGUCUGCAUGCCGCCGGGCGCCAUGCCUGCAGGUCGACUCUAGAAAACAUG” was tested. Which binding signal (PUM1 PUF domain R7-KFF) did it give?
Answer: The binding signal was 2.82 log2 enrichment (interaction score).

Question: With “GGCUAGAACUAGUGGAUCCCCCGGCGCCCGGCGGCUCGAGCCCGGGUAAGUAUAAAUAGUCUGCAUGCCGCCGGGCGCCAUGCCUGCAGGUCGACUCUAGAAAACAUG” as the sequence, how does the binding signal (PUM1 PUF domain R7-KFF) read?
Answer: The binding signal was 3.16 log2 enrichment (interaction score).

Question: “GGCUAGAACUAGUGGAUCCCCCGGCGCCCGGCGGCUCGAGCCCGGGUAAGUGAAAAUAGUCUGCAUGCCGCCGGGCGCCAUGCCUGCAGGUCGACUCUAGAAAACAUG” was tested. Which binding signal (PUM1 PUF domain R6-RWT) did it give?
Answer: Its binding signal is 3.03 log2 enrichment (interaction score).
